Reference: the supplement of paper PMC11732987, “Enantioselective OTUD7B fragment discovery through chemoproteomics screening and high-throughput optimisation” (Communications Chemistry, 2025)

Legend:
Experiment in all cases: log2 ratio of Biotin-Ahx-Ub-VS probe labelling (fragment/DMSO); higher = less target engagement (more negative = stronger competition), active = hit call of the paper (q ≤ 0.05, log2 ratio ≤ -1)
Details in all cases: compound concentration: 200 uM; treatment time: 3 h
USP16 = USP16 (UniProt Q9Y5T5)
Summary of the method: (§1)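 Using Biotin-Ahx-Ub-VS at 0.5 µM final for 1 h, DUBs were labelled in HEK293T lysate (495 µg per sample) that had first been treated in triplicate with fragment at 200 µM or vehicle for 3 h. NeutrAvidin enrichment, LysC and trypsin digestion and diaPASEF LC-MS/MS followed. Spectronaut label-free quantities were global-median-normalised. Values are average log2 fragment/vehicle ratios by unpaired t-test, using proteins with ≥2 unique peptides.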

USP19 = target: T1, USP19 (UniProt O94966)
T1 sequence (whole entry): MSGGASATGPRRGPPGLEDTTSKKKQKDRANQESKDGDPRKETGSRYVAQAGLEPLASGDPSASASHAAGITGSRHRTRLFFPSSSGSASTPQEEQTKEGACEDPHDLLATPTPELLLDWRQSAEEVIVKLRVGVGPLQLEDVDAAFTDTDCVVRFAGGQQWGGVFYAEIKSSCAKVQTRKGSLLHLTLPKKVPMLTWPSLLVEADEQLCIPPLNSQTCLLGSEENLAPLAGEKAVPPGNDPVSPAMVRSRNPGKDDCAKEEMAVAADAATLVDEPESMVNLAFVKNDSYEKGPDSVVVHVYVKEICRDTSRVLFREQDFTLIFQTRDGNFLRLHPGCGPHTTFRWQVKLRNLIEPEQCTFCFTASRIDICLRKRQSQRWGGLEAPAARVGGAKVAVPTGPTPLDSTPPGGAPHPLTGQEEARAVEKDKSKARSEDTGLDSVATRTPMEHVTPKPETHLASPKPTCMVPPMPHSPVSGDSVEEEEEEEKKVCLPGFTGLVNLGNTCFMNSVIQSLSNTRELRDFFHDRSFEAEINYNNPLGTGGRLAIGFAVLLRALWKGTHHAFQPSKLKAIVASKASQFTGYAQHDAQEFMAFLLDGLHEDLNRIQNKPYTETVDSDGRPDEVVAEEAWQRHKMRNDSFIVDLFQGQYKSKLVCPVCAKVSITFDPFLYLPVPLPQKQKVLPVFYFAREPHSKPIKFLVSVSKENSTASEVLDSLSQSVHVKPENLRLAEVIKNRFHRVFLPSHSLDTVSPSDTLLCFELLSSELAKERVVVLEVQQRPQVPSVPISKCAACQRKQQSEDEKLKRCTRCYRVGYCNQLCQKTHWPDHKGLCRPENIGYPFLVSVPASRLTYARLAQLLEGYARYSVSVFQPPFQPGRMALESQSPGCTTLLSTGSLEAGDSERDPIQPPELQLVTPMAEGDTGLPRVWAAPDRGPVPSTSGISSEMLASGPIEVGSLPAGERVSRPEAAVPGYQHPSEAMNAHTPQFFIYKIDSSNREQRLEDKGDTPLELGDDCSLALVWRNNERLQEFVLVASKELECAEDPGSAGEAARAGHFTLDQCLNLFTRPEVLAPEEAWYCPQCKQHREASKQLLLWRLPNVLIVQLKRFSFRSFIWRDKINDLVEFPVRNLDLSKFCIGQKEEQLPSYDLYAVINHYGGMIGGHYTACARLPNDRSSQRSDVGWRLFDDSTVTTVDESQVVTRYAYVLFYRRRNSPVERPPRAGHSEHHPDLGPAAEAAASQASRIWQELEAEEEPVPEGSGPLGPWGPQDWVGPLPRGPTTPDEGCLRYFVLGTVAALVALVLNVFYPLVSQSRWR
Summary of the method: as §1

USP24 = USP24 (UniProt Q9UPU5)
Summary of the method: as §1

USP25 = target: T2, USP25 (UniProt Q9UHP3)
T2 sequence (whole entry): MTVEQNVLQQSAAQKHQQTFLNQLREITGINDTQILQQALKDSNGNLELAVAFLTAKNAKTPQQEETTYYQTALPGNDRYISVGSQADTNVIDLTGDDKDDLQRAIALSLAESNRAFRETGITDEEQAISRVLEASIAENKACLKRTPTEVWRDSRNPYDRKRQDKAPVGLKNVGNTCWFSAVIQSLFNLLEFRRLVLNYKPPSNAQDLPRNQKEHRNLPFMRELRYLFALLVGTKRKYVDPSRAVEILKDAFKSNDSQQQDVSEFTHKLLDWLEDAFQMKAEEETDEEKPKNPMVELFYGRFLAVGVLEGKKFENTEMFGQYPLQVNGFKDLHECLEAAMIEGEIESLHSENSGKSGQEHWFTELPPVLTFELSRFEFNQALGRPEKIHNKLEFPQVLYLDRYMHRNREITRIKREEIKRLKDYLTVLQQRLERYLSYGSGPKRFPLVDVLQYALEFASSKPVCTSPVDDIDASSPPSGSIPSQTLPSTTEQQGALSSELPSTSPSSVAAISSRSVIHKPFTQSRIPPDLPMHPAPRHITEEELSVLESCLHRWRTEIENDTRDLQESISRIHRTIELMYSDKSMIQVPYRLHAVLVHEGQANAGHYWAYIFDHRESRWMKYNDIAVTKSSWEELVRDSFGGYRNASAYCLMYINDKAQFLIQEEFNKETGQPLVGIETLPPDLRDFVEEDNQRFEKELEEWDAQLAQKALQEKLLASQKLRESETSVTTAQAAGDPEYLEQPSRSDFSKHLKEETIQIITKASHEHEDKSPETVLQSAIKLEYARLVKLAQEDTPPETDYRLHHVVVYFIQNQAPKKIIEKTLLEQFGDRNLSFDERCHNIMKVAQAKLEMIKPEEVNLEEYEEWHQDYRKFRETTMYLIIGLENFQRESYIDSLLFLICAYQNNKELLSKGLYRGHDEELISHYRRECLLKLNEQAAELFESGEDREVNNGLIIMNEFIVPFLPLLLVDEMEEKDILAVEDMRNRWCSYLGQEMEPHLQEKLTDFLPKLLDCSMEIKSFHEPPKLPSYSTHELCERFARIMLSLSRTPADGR
Summary of the method: as §1

USP28 = target: T3, USP28 (UniProt Q96RU2)
T3 sequence (whole entry): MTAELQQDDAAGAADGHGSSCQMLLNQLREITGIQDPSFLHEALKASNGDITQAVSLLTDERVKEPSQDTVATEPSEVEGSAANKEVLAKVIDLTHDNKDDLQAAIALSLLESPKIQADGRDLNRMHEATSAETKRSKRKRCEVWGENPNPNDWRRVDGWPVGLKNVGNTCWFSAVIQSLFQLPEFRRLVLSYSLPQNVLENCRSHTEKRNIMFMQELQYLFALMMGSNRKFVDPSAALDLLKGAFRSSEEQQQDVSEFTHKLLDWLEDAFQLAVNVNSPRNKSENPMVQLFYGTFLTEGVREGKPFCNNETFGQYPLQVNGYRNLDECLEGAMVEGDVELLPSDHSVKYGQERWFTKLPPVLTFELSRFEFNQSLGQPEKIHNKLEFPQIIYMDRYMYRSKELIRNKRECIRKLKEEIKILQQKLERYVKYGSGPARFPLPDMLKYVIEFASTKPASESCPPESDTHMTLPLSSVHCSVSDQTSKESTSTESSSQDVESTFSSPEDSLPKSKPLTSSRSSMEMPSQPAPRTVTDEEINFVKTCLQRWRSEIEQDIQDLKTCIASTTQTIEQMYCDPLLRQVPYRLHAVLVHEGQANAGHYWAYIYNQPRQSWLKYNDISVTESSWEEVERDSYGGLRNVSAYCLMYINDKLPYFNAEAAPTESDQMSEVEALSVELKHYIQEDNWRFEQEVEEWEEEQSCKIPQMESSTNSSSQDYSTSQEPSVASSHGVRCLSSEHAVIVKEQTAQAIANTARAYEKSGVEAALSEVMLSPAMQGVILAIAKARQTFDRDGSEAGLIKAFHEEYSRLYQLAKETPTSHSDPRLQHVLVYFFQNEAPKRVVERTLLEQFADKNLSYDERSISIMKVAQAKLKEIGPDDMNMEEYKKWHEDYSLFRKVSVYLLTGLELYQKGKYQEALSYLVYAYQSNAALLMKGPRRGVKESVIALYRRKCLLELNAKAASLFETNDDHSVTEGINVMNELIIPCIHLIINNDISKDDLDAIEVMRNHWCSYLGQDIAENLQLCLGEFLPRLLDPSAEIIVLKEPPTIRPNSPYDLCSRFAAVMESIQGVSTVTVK
Summary of the method: as §1

Measured: log2 ratio of Biotin-Ahx-Ub-VS probe labelling

USP16, sequence (Q9Y5T5 whole entry, looked up, the tested form may be a part): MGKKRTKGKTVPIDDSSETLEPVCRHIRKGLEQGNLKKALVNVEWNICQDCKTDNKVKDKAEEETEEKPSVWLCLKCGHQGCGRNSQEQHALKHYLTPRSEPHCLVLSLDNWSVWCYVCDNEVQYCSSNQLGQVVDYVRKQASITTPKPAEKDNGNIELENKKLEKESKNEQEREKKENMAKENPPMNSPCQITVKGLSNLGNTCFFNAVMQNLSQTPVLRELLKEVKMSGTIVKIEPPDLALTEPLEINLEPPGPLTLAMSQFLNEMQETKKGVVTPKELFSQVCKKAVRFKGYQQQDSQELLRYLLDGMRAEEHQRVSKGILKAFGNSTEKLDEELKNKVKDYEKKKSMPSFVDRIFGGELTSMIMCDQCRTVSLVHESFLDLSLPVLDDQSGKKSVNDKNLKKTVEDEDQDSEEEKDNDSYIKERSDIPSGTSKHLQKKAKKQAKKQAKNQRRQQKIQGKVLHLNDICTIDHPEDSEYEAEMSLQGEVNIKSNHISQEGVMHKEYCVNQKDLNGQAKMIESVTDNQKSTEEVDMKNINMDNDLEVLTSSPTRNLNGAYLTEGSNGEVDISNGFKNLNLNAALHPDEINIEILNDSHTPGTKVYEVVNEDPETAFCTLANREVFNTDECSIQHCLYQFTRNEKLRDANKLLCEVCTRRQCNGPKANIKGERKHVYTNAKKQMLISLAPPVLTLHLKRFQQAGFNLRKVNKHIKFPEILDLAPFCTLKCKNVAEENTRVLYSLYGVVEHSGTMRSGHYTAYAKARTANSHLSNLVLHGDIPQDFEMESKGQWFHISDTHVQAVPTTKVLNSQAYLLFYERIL
USP24, sequence (Q9UPU5 whole entry): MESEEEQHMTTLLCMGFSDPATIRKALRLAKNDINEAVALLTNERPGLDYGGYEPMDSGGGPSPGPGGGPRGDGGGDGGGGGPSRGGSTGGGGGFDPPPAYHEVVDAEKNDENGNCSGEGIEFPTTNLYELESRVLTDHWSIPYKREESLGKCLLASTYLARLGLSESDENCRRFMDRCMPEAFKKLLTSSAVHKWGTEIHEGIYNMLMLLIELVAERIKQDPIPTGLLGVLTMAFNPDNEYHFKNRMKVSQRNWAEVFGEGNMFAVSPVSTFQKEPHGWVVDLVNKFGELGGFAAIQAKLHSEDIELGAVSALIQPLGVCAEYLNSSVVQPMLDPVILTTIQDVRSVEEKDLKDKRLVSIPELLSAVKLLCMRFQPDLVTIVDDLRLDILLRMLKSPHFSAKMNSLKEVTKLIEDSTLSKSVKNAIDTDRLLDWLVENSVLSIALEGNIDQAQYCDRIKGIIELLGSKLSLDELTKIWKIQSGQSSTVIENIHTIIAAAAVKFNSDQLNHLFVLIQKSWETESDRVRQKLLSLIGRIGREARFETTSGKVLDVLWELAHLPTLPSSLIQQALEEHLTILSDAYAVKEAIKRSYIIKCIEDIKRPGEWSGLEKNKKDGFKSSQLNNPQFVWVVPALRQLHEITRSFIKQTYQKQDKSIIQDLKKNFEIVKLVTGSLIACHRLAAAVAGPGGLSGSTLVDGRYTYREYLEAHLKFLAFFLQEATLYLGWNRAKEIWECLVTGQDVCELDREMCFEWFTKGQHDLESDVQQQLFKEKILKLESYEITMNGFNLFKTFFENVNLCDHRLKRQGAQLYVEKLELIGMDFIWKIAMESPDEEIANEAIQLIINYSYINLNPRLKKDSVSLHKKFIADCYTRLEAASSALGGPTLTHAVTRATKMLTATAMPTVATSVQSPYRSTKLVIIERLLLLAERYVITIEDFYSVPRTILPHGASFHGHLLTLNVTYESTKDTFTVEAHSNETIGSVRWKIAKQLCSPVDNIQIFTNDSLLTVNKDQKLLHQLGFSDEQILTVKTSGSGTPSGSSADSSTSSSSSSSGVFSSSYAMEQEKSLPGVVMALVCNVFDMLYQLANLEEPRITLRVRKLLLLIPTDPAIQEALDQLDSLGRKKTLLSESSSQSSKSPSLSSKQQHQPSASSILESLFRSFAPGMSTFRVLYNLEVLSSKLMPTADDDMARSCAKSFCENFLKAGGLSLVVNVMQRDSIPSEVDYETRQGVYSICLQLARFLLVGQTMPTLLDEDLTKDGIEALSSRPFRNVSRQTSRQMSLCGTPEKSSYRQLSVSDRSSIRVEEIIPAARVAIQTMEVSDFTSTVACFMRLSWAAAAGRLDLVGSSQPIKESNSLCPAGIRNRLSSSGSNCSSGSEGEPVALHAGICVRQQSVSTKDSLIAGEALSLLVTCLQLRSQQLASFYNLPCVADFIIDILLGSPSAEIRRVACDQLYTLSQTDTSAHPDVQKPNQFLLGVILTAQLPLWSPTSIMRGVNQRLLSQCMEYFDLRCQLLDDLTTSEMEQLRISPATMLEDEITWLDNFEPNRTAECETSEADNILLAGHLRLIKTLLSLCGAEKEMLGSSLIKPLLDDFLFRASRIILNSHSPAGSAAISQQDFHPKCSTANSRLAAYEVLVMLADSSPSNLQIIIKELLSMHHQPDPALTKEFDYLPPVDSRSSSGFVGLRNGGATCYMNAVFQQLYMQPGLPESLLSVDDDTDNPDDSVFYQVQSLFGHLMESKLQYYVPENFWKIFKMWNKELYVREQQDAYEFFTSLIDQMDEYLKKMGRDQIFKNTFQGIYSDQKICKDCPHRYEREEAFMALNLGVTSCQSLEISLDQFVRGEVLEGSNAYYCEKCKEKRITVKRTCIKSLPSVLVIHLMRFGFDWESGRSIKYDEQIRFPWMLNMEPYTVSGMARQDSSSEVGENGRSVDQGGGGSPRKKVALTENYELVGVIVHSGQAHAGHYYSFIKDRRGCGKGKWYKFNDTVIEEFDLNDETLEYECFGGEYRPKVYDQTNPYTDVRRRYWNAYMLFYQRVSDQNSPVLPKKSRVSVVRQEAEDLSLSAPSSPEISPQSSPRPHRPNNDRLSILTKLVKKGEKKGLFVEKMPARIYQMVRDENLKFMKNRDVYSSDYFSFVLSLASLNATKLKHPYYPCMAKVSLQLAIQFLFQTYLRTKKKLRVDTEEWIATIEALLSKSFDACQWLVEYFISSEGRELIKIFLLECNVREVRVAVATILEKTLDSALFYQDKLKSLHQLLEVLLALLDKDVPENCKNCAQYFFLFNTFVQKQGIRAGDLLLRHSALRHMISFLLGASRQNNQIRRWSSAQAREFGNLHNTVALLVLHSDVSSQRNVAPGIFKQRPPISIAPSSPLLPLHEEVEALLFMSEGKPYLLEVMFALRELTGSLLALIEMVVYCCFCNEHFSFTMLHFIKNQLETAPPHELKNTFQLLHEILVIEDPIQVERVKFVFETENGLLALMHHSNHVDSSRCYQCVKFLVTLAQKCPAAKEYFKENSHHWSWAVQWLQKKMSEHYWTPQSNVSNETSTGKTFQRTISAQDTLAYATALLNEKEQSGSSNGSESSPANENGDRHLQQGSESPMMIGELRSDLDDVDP

Cc1noc(N2CCN(C(=O)CCl)CC2)n1.Cl
inactive: USP16 0.132 | USP19 -0.238 | USP24 -0.00876 | USP25 -0.13 | USP28 -0.444
